Bioassay records as filed in PubChem BioAssay.
In the library only some 11% were active in any assay of this set; here they are far more common.
KDM4E inh – blocks human JMJD2E demethylase activity; B2RXH2; JMJD2E catalytic domain, FDH-coupled NADH fluorescence (FDH is formaldehyde dehydrogenase); Potency, µM (series often up to 57.1 µM), most hits filed as inhibitors; 230,000 compounds, 1.6% hits; AID 2147; also: nearly all actives have a fitted effect of over 50% in size
PNC inhibitor – inhibitors of perinucleolar compartment assembly; 140,000 compounds, 3.1% hits; PC3M PTB-GFP, PNC prevalence imaging, 16 h; stronger effect = lower value; activity change (PNC), negative = inhibition, % at 10 µM; AID 2417;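 active = readout at or below -70, meaning at least 70% loss of cells showing the perinucleolar compartment, a nuclear body marking cancer cells; inconclusive = readout between -30 and a set limit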
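PC3M cells stably expressing PTB-GFP, 750–1000 cells/well, treated 16 h at 37 °C with compound (23 nl of library stock), in duplicate. After paraformaldehyde fixation and Hoechst stain, imaged at 20x; PNC prevalence scored by image analysis.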
ALDH1A1 inh – ALDH1A1 (human) enzyme inhibition. Purified ALDH1A1, NADH fluorescence, propionaldehyde substrate. Potency, µM (top dose mostly 75.3 µM), actives largely listed as inhibitors. 220,000 compounds, 7.3% hits. AID 1030
HPGD inh – HPGD (human) dehydrogenase inhibition; 150,000 compounds, 4.3% hits; Potency, µM, hits mostly inhibitors; P15428; purified HPGD, NADH fluorescence kinetic, PGE2 substrate; AID 894
Target sequence (P15428 whole entry, looked up): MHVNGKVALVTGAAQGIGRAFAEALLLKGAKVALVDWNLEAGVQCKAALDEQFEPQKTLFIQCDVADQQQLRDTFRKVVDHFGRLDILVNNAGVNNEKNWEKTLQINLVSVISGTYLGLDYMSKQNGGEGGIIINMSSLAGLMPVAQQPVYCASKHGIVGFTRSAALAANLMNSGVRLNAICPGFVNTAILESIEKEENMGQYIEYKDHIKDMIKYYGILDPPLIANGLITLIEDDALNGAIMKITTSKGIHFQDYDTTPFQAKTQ
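20 nM HPGD preincubated 15 min at room temperature with compound in 50 mM Tris-HCl pH 8, 0.01% Tween 20. Started with 1 mM NAD+ and 30 uM prostaglandin E2; NADH fluorescence (360/450 nm) read 5 times over 30-s intervals, last minus first.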
HPGD inh cf – human HPGD enzyme inhibition, confirmation | shares compounds with HPGD inh | recombinant HPGD, NADH fluorescence, PGE2 substrate | Potency, µM (doses to about 57.1 µM), hits mostly inhibitors | 90 compounds, 90% hits; calls by dose curve
Hits are given with their value; - = inactive; ? = inconclusive; . = not tested or not shown; [ ] = remark or other dose. Unless noted, calls follow the shape of the dose curve; as a rule, active = well fitted inhibition curve with a large enough effect (not every such curve was filed as active); inconclusive = small, poorly fitted or top-dose-only effect, or another doubt; inactive = no such curve, though single readings can be large or run the other way.

SMILES	KDM4E inh	PNC inhibitor	ALDH1A1 inh	HPGD inh	others
Cc1cccc(C#N)c1NC1=CC(=O)CC(C)(C)C1	?	-	7.9µM	-
O=C1NCCCc2c1oc1ccc(O)cc21	-	-	8.9µM	-
CS(=O)(=O)N(CC(=O)N1CCC(C(N)=O)CC1)c1cc(C(F)(F)F)ccc1Cl	-	.	-	.
O=c1[nH]c2ccc(S(=O)(=O)Nc3ccc(-c4nnc5n4CCCCC5)cc3)cc2o1	-	?	-	0.2µM	HPGD inh cf=0.13µM
O=C(O)c1ccc(NC2=C(Cl)C(=O)c3ccccc3C2=O)cc1	-	.	.	.
Cc1ccnc(SCC(=O)N2CCc3ccccc3C2)n1	-	.	17.8µM	.
CCCCN(CCCC)S(=O)(=O)c1ccc(SCC(=O)OCC)c([N+](=O)[O-])c1	-	-87	?	-
CC1CCN(C(=O)CSc2nc3ccccc3[nH]2)CC1	-	-	?	-
COCCNC(=O)c1cc2oc3ccccc3c2n1C	-	-	?	1.4µM	HPGD inh cf=1.6µM
COc1ccc2[nH]c(=O)c(CN(Cc3nnnn3Cc3ccc(F)cc3)CC3CCCO3)cc2c1 (centres undefined)	?	-	?	-
Cc1nc(Cl)c(Cl)n1CCOc1ccccc1	-	.	?	.
Cc1cc(-c2nnc3n2CCCCC3)c(C)n1-c1ccccc1	-	?	?	0.16µM	HPGD inh cf=0.089µM
O=C(c1ccc2nc(-c3ccccc3)c(-c3ccccc3)nc2c1)N1CCCCC1	-	.	.	.
N#Cc1c(NC(=O)COC(=O)c2ccc(F)cc2)sc2c1CCC2	-	-	-	-
COc1ccc(C(=O)CN2CCN(S(=O)(=O)c3cccc([N+](=O)[O-])c3)CC2)cc1	-	-	10µM	-
Cc1ccc(-c2n[nH]c(=S)n2/N=C/c2c(C)nn(-c3ccccc3)c2C)cc1	-	-	-	1.1µM	HPGD inh cf=0.5µM
Cc1ccc(S(=O)(=O)/C(C#N)=C/c2c(N3CCCCC3)nc3ccccn3c2=O)cc1	-	.	.	.
CC1(C)Cc2c(c(-c3ccccc3)[nH]c(=O)c2C#N)CS1	-	-	28µM	?
O=C(CCc1ccc(Oc2cc([N+](=O)[O-])cc([N+](=O)[O-])c2)cc1)N1CCCCCC1	-	-	13µM	0.89µM	HPGD inh cf=0.4µM
O=C(CCCSc1nnnn1-c1ccccc1)c1ccc(F)cc1	-	-	1.3µM	-
Cc1cccc(-n2cnc3cc(C(=O)N4CCCCC4)ccc32)c1	-	-	4µM	0.071µM	HPGD inh cf=0.056µM
O=C(/C=C/c1ccc(-c2ccccc2[N+](=O)[O-])o1)c1ccc(F)cc1	-	-	-	?
CCCCOc1ccc(-c2nc(-c3cccnc3)no2)cc1	-	?	-	-
COc1ccc([C@@H](Nc2ncccn2)c2cc3c(cc2O)OCO3)cc1	.	.	-[13.5 µM]	-
O=C(C1CCCN(S(=O)(=O)c2cnc[nH]2)C1)N(CCc1ccccc1)Cc1ccccc1 (centres undefined)	-	-	11µM	-
SMILES	KDM4E inh	PNC inhibitor	ALDH1A1 inh	HPGD inh	others
COc1ccc(/C=C(\C#N)C(=O)C(C)(C)n2cncn2)cc1	-	.	-	.
COc1ccc2cc(C(=O)N3CCCCCC3)sc(=O)c2c1OC	-	-	8.9µM	0.13µM	HPGD inh cf=0.25µM
Cc1ccc(-n2ncc3c(=O)[nH]c(SCC(=O)N4CCCC4)nc32)cc1C	-	-	-	16µM
COc1ccc(C(c2c(C)[nH]n(-c3ccccc3)c2=O)c2c(C)[nH]n(-c3ccccc3)c2=O)cc1OC	?	?	8.9µM	?
O=C(NNc1nc2cc3c(cc2s1)OCO3)c1ccc(F)cc1	-	-119	?	25µM
COc1ccc(-n2nnc3c(=O)n(CC(=O)N4CCCc5ccccc54)cnc32)cc1	-	-	?	?
C=CCNc1cnn(CC(C)=O)c(=O)c1Br	-	-	-	-
O=c1cc(-c2cccc(-c3ccc(C(F)(F)F)cc3)c2)c2cc3c(cc2o1)OCO3	.	.	?	-
Cc1ccc(C)c(C(=O)COc2ncnc3ccccc23)c1	-	.	-	.
O=C(CCCC(=O)OCC(F)(F)C(F)F)Nc1ccccc1F	-	.	-	.
O=C(O)c1ccc(B(O)O)cc1	-	.	-	-
N#Cc1cc2c(=O)n3ccccc3nc2n(CCN2CCOCC2)c1=O	?	-	?	?
